Compounds without any hit were thinned out: in the full panel of roughly 79,000, 15% have a hit. Cut-off read from the data, not from the text of the source: active = growth inhibition above about 70%; inactive = the rest.
Legend:
[1] = NCI Yeast Anticancer Drug Screen. Data for the rad50 strain (AID 155);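 note: 0% = growth of vehicle-only cultures of the same strain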; conditions: S. cerevisiae rad50 strain growth inhibition; at 50.0 µM; hits give high values
Outline: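 Readout: growth inhibition relative to vehicle-treated cultures. Compound exposure was carried out in a genetically defined yeast strain deficient in DNA damage repair.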

[2] = NCI Yeast Anticancer Drug Screen. Data for the mec2-1 strain (AID 157); conditions: S. cerevisiae mec2-1 strain, at 50.0 µM, hits give high values
Outline: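 Test agents were screened against the mec2-1 yeast strain, with defined DNA repair or cell cycle alteration. Growth was scored as inhibition against vehicle-only controls.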

[3] = NCI Yeast Anticancer Drug Screen. Data for the sgs1 mgt1 strain (AID 161);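 note: 0% = growth of cultures given vehicle only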; conditions: S. cerevisiae sgs1 mgt1 strain, at 50.0 µM, hits give high values
Outline: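 Genetically altered yeast, compound exposure, growth inhibition relative to vehicle.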

[4] = NCI Yeast Anticancer Drug Screen. Data for the cln2 rad14 strain (AID 165);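 note: 0% = growth equal to vehicle treated cultures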; conditions: S. cerevisiae cln2 rad14 strain, at 50.0 µM, hits give high values
Outline: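 Growth of compound-exposed yeast (cln2 rad14 genotype) measured and expressed as inhibition relative to vehicle.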

[5] = NCI Yeast Anticancer Drug Screen. Data for the bub3 strain (AID 167); conditions: S. cerevisiae bub3 mutant strain, at 50.0 µM, hits give high values
Outline: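 Readout: yeast growth inhibition, expressed relative to vehicle-only wells. The test organism is a mutant strain from a panel with lesions in DNA repair or checkpoint genes.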

[6] = NCI Yeast Anticancer Drug Screen. Data for the mlh1 rad18 strain (AID 175); conditions: S. cerevisiae mlh1 rad18 strain growth inhibition; at 50.0 µM; hits give high values
Outline: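 In this whole-cell yeast screen, a strain with altered DNA damage repair is challenged with compound, and its growth is measured against matched vehicle-treated controls.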

Measured: growth inhibition

Cc1ccc(NC(=O)CCSC(=O)Nc2ccc(C)cc2)cc1
inactive: [1] -1.2% | [2] -2.65% | [3] -7.05% | [4] 21.2% | [5] 8.1% | [6] 7.9%

Nc1nc(N)c2nn(-c3ccc(C(=O)O)cc3)nc2n1
inactive: [1] -13.6% | [2] 7.85% | [3] -5.15% | [4] -16.9% | [5] -11.2% | [6] 6.05%

CSc1ccc2c(cc1=O)[C@@H](NC(C)=O)CCc1cc(O)c(O)c(O)c1-2
inactive: [1] 7.1% | [2] 12.3% | [3] 18.1% | [4] 4.85% | [5] 17.4% | [6] 22.8%

CCOc1ccccc1NC(=O)CC1SC(=Nc2ccc([N+](=O)[O-])cc2)NC1=O (stereo unspecified)
inactive: [1] 24.6% | [2] 20.9% | [3] 10.3% | [4] 10.9% | [5] -13.3% | [6] -12.8%

O=Cc1cc2ccccc2c2ccccc12
inactive: [1] -23.2% | [2] -24% | [3] 5.45% | [4] -16.8% | [5] 0.2% | [6] -4.9%

CC(C)CNC(=S)N/N=C/C=C/c1ccc([N+](=O)[O-])cc1
inactive: [1] 4.2% | [2] 10.4% | [3] 23.4% | [4] -16.7% | [5] 2.7% | [6] 23.3%

Cc1ccc(S(=O)(=O)/C(C#N)=C/n2c(=S)[nH]c3ccc([N+](=O)[O-])cc32)cc1
inactive: [1] -14.3% | [2] -21.1% | [3] -9.05% | [4] -3.25% | [5] -10.6% | [6] 3.3%

COc1cccc(Nc2nc(N)nc(N)c2N)c1
inactive: [1] -4.2% | [2] -35.8% | [3] -6.3% | [4] 10.1% | [5] -19.6% | [6] 14%

CCN(CC)CCCNc1cccc2nc(Cl)ccc12
inactive: [1] 12.1% | [2] 18.6% | [3] 37.2% | [4] 24.5% | [5] 2.65% | [6] 9.25%

C/C=C\C=N\NC(=O)C(=O)N/N=C/C=C\C
inactive: [1] 0.9% | [2] -17.1% | [3] -7.55% | [4] -56.5% | [5] -8.5% | [6] -0.75%

Cc1cccc(C(C#N)c2ccc(N)cc2)c1 (stereo unspecified)
inactive: [1] -35.2% | [2] -61% | [3] -4.65% | [4] 11.7% | [5] -46% | [6] -18.4%

O=c1oc(-c2ccc(Cl)cc2Cl)nc2cc(Cl)ccc12
inactive: [1] 22.9% | [2] -10.4% | [3] 43.2% | [4] 22.2% | [5] 19.6% | [6] 25.4%

Nc1nc(N)c2nc3c(nc2n1)CCCC3
inactive: [1] -15.9% | [2] -35.7% | [3] -18.3% | [4] 8.95% | [5] -13.1% | [6] -25.7%

O=C(c1cccc(Cl)c1)c1cccc2ccccc12
inactive: [1] -1.7% | [2] 5.6% | [3] 19.6% | [4] -37% | [5] 41.9% | [6] -10.2%

O=C(Nc1ccc(Cl)c(Cl)c1)Nc1cccc2nsnc12
inactive: [1] 4.45% | [2] 7.35% | [3] -2.7% | [4] 13.2% | [5] -1.5% | [6] 26.2%

CCCNC(=O)c1ccccc1O
inactive: [1] 9.95% | [2] 3.05% | [3] 3.9% | [4] 1.4% | [5] 0.3% | [6] 7.45%

Cc1ccc(-c2cn3c(nc4ccccc43)c(-c3ccccc3)n2)cc1
inactive: [1] -25.6% | [2] -26.9% | [3] -41.6% | [4] -53.4% | [5] -26.1% | [6] -45%

S=C(Nc1ccccc1)N1CCN(c2ccccc2Cl)CC1
inactive: [1] 10.7% | [2] -1.65% | [3] 8.25% | [4] -33.9% | [5] -2.15% | [6] 13.1%

CC(=O)Oc1ccc(I)cc1C(=O)O
inactive: [1] 5.7% | [2] -29.4% | [3] 1.25% | [4] -12.7% | [5] 6.75% | [6] -11.8%

OCCSCCCSCCO
inactive: [1] 17.9% | [2] -4.8% | [3] -23% | [4] 3.5% | [5] 1.1% | [6] -4.8%

O=C1N(c2ccccc2)C(=O)C2(SC=NN2Cc2ccccc2)N1c1ccccc1 (stereo unspecified)
inactive: [1] -7% | [2] 2% | [3] -18.6% | [4] 8.2% | [5] 11.8% | [6] 10.7%

O=C1c2ccccc2C(C(c2ccccc2)c2ccccc2)c2ccccc21
inactive: [1] -22% | [2] -18.6% | [3] -28.9% | [4] 8.45% | [5] 5.25% | [6] -14%

NC1=NN(c2ccccc2)C(=O)C1/C(=N\NC(=O)c1cc2ccccc2cc1O)C(=O)Nc1cccc(C(F)(F)F)c1 (stereo unspecified)
inactive: [1] 47% | [2] 15.7% | [3] -33.5% | [4] 19.9% | [5] 20.5% | [6] 31.4%

COc1cc(O)c(C(=O)CC(C)=O)c(OC)c1
inactive: [1] -14.9% | [2] -14.8% | [3] -3.7% | [4] -0.9% | [5] 10.9% | [6] -11.7%

CCOC(=O)C1(C#N)C(C#N)(C#N)C1(C)CC (stereo unspecified)
inactive: [1] 10.8% | [2] -1.2% | [3] 24.8% | [4] -1.1% | [5] 0.75% | [6] -0.75%

CCCCCCCCN(CCCCCCCC)CC(O)c1ccc2cc(Br)c3ccccc3c2c1 (stereo unspecified)
inactive: [1] 25.9% | [2] 26.2% | [3] 46.5% | [4] 47.1% | [5] 24% | [6] 49.4%

NC(=O)Nc1ccc([N+](=O)[O-])cc1
inactive: [1] 4.65% | [2] -2.9% | [3] -2.6% | [4] -51.6% | [5] -11.9% | [6] 2.05%

N#Cc1ccc(Nc2cnc3ccc(N)cc3n2)cc1
inactive: [1] -41.2% | [2] -37.6% | [3] -43.8% | [4] -25.4% | [5] -25.4% | [6] -54.1%

CCOC(=O)CNC(=O)C(Cc1ccccc1)NC(=O)c1ccccc1NC(=O)c1ccccc1 (stereo unspecified)
inactive: [1] 28.8% | [2] 20.8% | [3] 4.3% | [4] 13.3% | [5] 0.7% | [6] 22.2%

COc1cc([C@@H]2c3cc4c(cc3[C@](C)(O)[C@H]3COC(=O)[C@H]23)OCO4)cc(OC)c1OC
inactive: [1] 19.7% | [2] 10.4% | [3] 14.1% | [4] 22.8% | [5] 19.1% | [6] 11%

O=C(OCCN1CCOCC1)C1C[C@@H](O)CN1C(=O)c1ccc2c(c1)OCO2 (stereo partly specified)
inactive: [1] -10.8% | [2] -5.85% | [3] 7.7% | [4] 1.9% | [5] -14.2% | [6] 6.25%

Cc1ccc(C)c(N2C(=O)C(=O)C(c3nc4ccccc4s3)/C(=N/NC(=O)NN)C2=O)c1 (stereo unspecified)
inactive: [1] 1.9% | [2] 14.1% | [3] -5.75% | [4] -2.55% | [5] -2.1% | [6] -16.9%

N#Cc1ccccc1NC(=O)C(=O)C1NC(=S)NC1=O (stereo unspecified)
inactive: [1] 15.4% | [2] -1.75% | [3] 26% | [4] 13.6% | [5] -3.2% | [6] 18.1%

CN(C)CC1CC(O)C(CN(C)C)CC1O (stereo unspecified)
inactive: [1] -6.2% | [2] -13.4% | [3] -20.2% | [4] -6.15% | [5] -6.25% | [6] -8.95%

Cc1ccc(N=CN(C)C)c(Cl)c1
inactive: [1] -4.5% | [2] 0.8% | [3] 4.6% | [4] -16.8% | [5] -7.4% | [6] -23.1%

O=C(O)CC(=O)C(C(=O)O)C(CCc1ccccc1)C(C(=O)O)C(=O)CC(=O)O (stereo unspecified)
inactive: [1] -21.2% | [2] -13.6% | [3] -19.7% | [4] 10.2% | [5] -2.75% | [6] -11.4%

O=C1CCC(=O)N1C(c1ccccc1)(c1ccccc1)N1C(=O)CCC1=O
inactive: [1] -20.9% | [2] 12.2% | [3] -2% | [4] 29.1% | [5] 8.25% | [6] -6.85%

CCOc1ccc2c(N=[N+]=[N-])cc(C)nc2c1
inactive: [1] -46.1% | [2] -11.2% | [3] -18.2% | [4] -67.8% | [5] 5.3% | [6] 5.45%

Cc1ccc(-c2cc(O)c3nc4ccccc4n3c2)cc1
inactive: [1] -36.4% | [2] -10.1% | [3] -31.4% | [4] -22.9% | [5] -18.5% | [6] -24.1%

CC(=O)NCCNC(=O)c1ccc(C)c(OCc2ccccc2)c1[N+](=O)[O-]
inactive: [1] 7% | [2] 11.7% | [3] -1% | [4] -26.2% | [5] -1.6% | [6] 4.45%

C/C=C(\C)C(=O)OC1CC(C)(O)C(=O)C(OC(=O)/C(C)=C/C)C2(C)CCC(O)(C(C)C)C12 (stereo unspecified)
inactive: [1] -27.2% | [2] -30.1% | [3] -34.7% | [4] -16.8% | [5] -15% | [6] -24.8%

— PubChem BioAssay (NCI)
